26 compounds from PubChem BioAssay AID463190 (Sanford-Burnham Center for Chemical Genomics, 2010) can be followed below.

Each structure is given as a SMILES string. About 7,300 (2.2%) of roughly 330,000 compounds were called active. Many of the other results were omitted from the sample, so actives are more common in it than they were. Unmarked numbers belong to inactive results.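 Rule for the calls: active = inhibition of at least 40%; inactive = the rest.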

The assay in a line: growth inhibition of tim10-1 ts yeast – luminescence, uHTS, primary screen (AID 463190).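 Note: mutant grown at 25 °C; 0% = DMSO wells with yeast and 100% = wells holding no yeast.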 Particulars: S. cerevisiae tim10-1 ts strain growth, BacTiter-Glo, 24 h; at 20 µM; stronger effect = higher value.
For `O=C(CCCC(=O)N1CCN(c2cccc(Cl)c2)CC1)c1ccccc1`, the inhibition – broadly, the drop in the measured response relative to a control, in per cent – was 29.5%.
Under `COc1ccc(C(=O)Nc2nc(-c3ccc(OC)cc3)c(-c3ccc([N+](=O)[O-])cc3)s2)cc1` stands 14.1%.
Then `CCCc1nc2c(c(=O)c3ccccc3n2C)c(=O)n1C1CCCCCC1`, with 43.1% (active).
Then `CCCc1nnc(NC(=O)CCC(=O)NC2CC2)s1`, with 10.7%.
Regarding `O=S(=O)(Nc1ccc2[nH]ncc2c1)c1ccccc1Cl`, the inhibition was 6%.
Turning to `COc1cc(Cl)c(C)cc1NC(=O)CSc1nnc(-c2ccco2)n1CC(C)C`, the inhibition was 42.7% (active).
Then `CN1CN(C)c2ccc([N+](=O)[O-])c3cccc1c23`, with 9.35%.
Under `O=C(/C=C/c1ccc(Cl)cc1Cl)c1cccnc1` stands 25%.
Then `CC(=O)Nc1ccc(C(=O)NNC(=O)CCCCC(=O)NNC(=O)c2ccc(NC(C)=O)cc2)cc1`, with 10.6%; and `N#Cc1cccc(NC(=O)C2CCCN(C(=O)c3ccc(Cl)cc3)C2)c1` (stereo unspecified), with 7.79%.
For the compound `COc1ccc(N2CCN(C(=O)COC(=O)c3cccc(S(=O)(=O)Nc4ccccc4OC)c3)CC2)cc1`, the inhibition is 19.1%.
Regarding `O=C(CCCC(=O)N(CC(=O)NC1CCCC1)Cc1ccccc1Cl)Nc1ccccn1`, the inhibition is 14.9%.
Under `O=C(NCc1ccc2c(c1)OCO2)c1c(-c2ccsc2)sc2ccccc12` stands 5.6%.
Under `CC1CCc2c(sc3nc4n(c(=O)c23)CCS4)C1` (stereo unspecified) stands 40.6% (active); under `CC(NC(=O)CN(C)S(=O)(=O)c1ccc(F)cc1)C1CC2CCC1C2` (stereo unspecified), 25.6%; under `COc1ccc(C(=O)COC(=O)CNC(=O)c2cccs2)cc1Br`, -2.83%.
Take `Cc1ccc2c(N)c(C(=O)c3ccccc3)sc2n1`: the inhibition is 41.9% (active).
As to `COCCOC(=O)C1=C(C)N=c2s/c(=C\c3cccs3)c(=O)n2C1c1cccs1` (stereo unspecified), the inhibition was 15.4%.
With `COCCN(C(=O)COC(=O)Cc1cccc(OC)c1)c1c(N)n(Cc2ccccc2)c(=O)[nH]c1=O`, the inhibition was 0.462%.
Under `O=C(O)CCCCCCCCc1cn(CN2C(=O)c3ccccc3C2=O)nn1` stands -13.2%.
`CCOC(=O)N1CCC(N2Cc3cccc(C(=O)Nc4ccc(S(=O)(=O)N(CC)CC)cc4)c3C2=O)CC1`: the inhibition is 17.7%.
Under `CC1(C)CCSC(/C=C/c2ccccc2)=N1` stands 44.4% (active); under `C[n+]1ccc(/C=C/c2c[nH]c3ccccc23)cc1`, 10.5%; under `Cc1oc(CC(C)C)c(CN2CCCC2)c1C(=O)O`, 3.08%.
Take `O=C(NCCCN1CCOCC1)c1ccc(N2CCCC2)c([N+](=O)[O-])c1`: the inhibition was -9.34%.
Under `Cc1[nH]n(-c2ccccc2)c(=O)c1N=Nc1ccccc1C(=O)N1CCCCC1` stands 22.5%.
